The text below walks through data of PubChem BioAssay (Tox21).

Several values for one entry are separate records, joined by “and”; a condition that tells them apart may be missing. Equal entries are not always repeated. Unmarked numbers belong to inactive results. Records with an inconclusive call do not appear. Activity calls are given as the source filed them. Unless noted, the call rests on the fitted dose curve; in most records, active means well fitted curve in the direction sought with a large enough effect in the repeat runs; inconclusive means weak or mixed curves; inactive means no such curve, though single readings can be large; an effect the other way counts as inactive or inconclusive.

A short description of assay [1]: qHTS assay to identify small molecule agonists of the estrogen receptor alpha (ER-alpha) signaling pathway in the presence of an antagonist - cell viability counter screen (AID 1259386).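 Further: cells exposed to compounds for 22 h at 37 °C before the viability read; nearly all actives have a fitted effect of over 30% in size.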 Further: potency means the concentration at half of the fitted maximal effect. On activity change, negative = cytotoxicity: series mostly up to about 92 µM. The method in brief: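 Fluorescent CellTiter-Fluor viability signal from VM7Luc4E2 cells, with the reagent added during the final hour of a 22hr compound exposure at 37C in the presence of 10.0nM ICI-182,780.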
On the technique in general: qHTS replaces the single test concentration by a dilution series.

The target in assay [2] is Progesterone receptor (Homo sapiens) (UniProt P06401). In words: qHTS assay to identify small molecule antagonists of the progesterone receptor (PR) signaling pathway (AID 1346795; active means well fitted inhibition curve with a large enough effect in the signal ratio in the repeat runs, not every such curve was filed as active; the % refers to the signal ratio). The method in brief: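 In HEK293T cells bearing the PR-UAS-bla reporter, compound effects on promegestone-driven (1 nM) beta-lactamase expression are assessed after 16 hr using a fluorescent FRET substrate incubated 2 hr at room temperature.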

The nature of assay [3]: qHTS assay to identify small molecule antagonists of the progesterone receptor (PR) signaling pathway - cell viability counter screen (AID 1346798). Further: nearly all actives have a fitted effect of over 50% in size. Further: potency means the concentration at half of the fitted maximal effect. On activity change, negative = cytotoxicity: series mostly up to about 92 µM. The method in brief:
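Following a 4 hr attachment, PR-UAS-bla HEK293T cells in charcoal-stripped FBS medium were exposed to compounds with R5020 for 16 hr; CellTiter-Glo was added and luminescence read after 30 min at room temperature.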

Assay [4] in a line: qHTS assay to identify small molecule agonists of the progesterone receptor (PR) signaling pathway - cell viability counter screen (AID 1346799; calls by dose curve; further: nearly all actives have a fitted effect of over 45% in size; further: potency means the concentration at half of the fitted maximal effect). The method in brief:
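Here, 3,000 PR-UAS-bla HEK293T cells per well were treated with compounds for 16 hr after a 6 hr preincubation at 37C and 5% CO2; cell viability is the CellTiter-Glo luminescence signal.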

A short description of assay [5]: qHTS assay to identify small molecule antagonists of the TGF-beta/Smad signaling pathway - cell viability counter screen (AID 1346824). Further: nearly all actives have a fitted effect of over 50% in size. The method in brief:
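SBE-bla HEK 293T cells were plated overnight at 37 C, then given compounds in DMSO plus TGF-beta1 (added as 0.25 ng/mL solution) for 5 hr. After the bla read, CellTiter-Glo was added to the same wells and luminescence read after 30 min at room temperature.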

Assay [6] can be described thus: qHTS assay to identify small molecule agonists of the TGF-beta/Smad signaling pathway - cell viability counter screen (AID 1346829). Further: top concentration of the series differs between compounds; nearly all actives have a fitted effect of over 45% in size. The method in brief:
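Compound-treated SBE-bla HEK 293T cells (5 hr, 37 C) were assessed for viability with CellTiter-Glo in parallel with the reporter read.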

A short description of assay [7]: qHTS assay to identify small molecule agonists of the TGF-beta/Smad signaling pathway (AID 1346859; active means well fitted activation curve with a large enough effect in the signal ratio in the repeat runs, not every such curve was filed as active; the % refers to the signal ratio; further: potency means the concentration at half of the fitted maximal effect; on activation: series mostly up to about 77 µM). The method in brief:
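Each well held 4,000 SBE-bla HEK 293T cells incubated overnight before compound addition; 5 hr later the cleavable FRET substrate went on for 2 hr at room temperature, and fluorescence was read at two emissions.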

Assay [8] has as its target Thyrotropin-releasing hormone receptor (Homo sapiens) (UniProt P34981). In words: qHTS assay to identify small molecule antagonists of the thyrotropin-releasing hormone receptor (TRHR) signaling pathway (AID 1346877; active means well fitted inhibition curve with a large enough effect in the repeat runs, not every such curve was filed as active; further: series mostly up to about 51 µM). The method in brief: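 In this cell-based calcium flux format, HEK293 cells expressing TRHR received test compound for 5 min before the agonist TRH (1 nM final). Dye loading lasted 2 h at 37 °C.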

The target is the same in assay [9]. Description: qHTS assay to identify small molecule agonists of the thyrotropin-releasing hormone receptor (TRHR) signaling pathway (AID 1346891; calls by dose curve; further: series mostly up to about 58 µM). The method in brief: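 Screening of agonists relied on calcium signalling in HEK293 cells expressing human TRHR: dye loading 2 h at 37 °C preceded compound addition and a 3-min fluorescence time course.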
The nature of assay [10]: Human pregnane X receptor (PXR) small molecule agonists, qHTS cell viability counter screen (AID 1346977). Further: nearly all actives have a fitted effect of over 50% in size. Further: potency means the concentration at half of the fitted maximal effect. The method in brief:
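Tox21 qHTS format; PXR-Luc HepG2, 2,000/well, charcoal-stripped FBS 5%. Cpd exposure 24hr. Read: CellTiter-Fluor fluorescence, multiplexed with luciferase.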

Assay [11] is described as follows: Caspase-3/7 induction in HepG2 cells by small molecules, qHTS assay (AID 1346978). Further: nearly all actives have a fitted effect of over 15% in size. Further: potency means the concentration at half of the fitted maximal effect. The method in brief:
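Wild-type HepG2 cells (2,000/well) were settled 5 h at 37 C, 5% CO2, then exposed to compounds in DMSO for 17 h. Caspase-3/7 activity was read by luminescence 30 min after adding Caspase-Glo 3/7 reagent at room temperature.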

Assay [12] is described as follows: Caspase-3/7 induction in CHO-K1 cells by small molecules, qHTS assay (AID 1346980). Further: nearly all actives have a fitted effect of over 15% in size. Further: potency means the concentration at half of the fitted maximal effect. The method in brief:
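Wild-type cells were seeded at 1,500 per well and settled 5 hr at 37 C, 5% CO2, then exposed to DMSO-dissolved compounds for 17 hr. Caspase-Glo 3/7 reagent was added, and luminescence was read after 30min at room temperature.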

Assay [13] in a line: Caspase-3/7 induction in HepG2 cells by small molecules, qHTS cell viability counter screen (AID 1346981). Further: nearly all actives have a fitted effect of over 30% in size. Further: potency means the concentration at half of the fitted maximal effect. On activity change, negative = cytotoxicity: series mostly up to about 92 µM. The method in brief:
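Counter screen for cytotoxicity: HepG2 exposed 16 hr to compounds, then CellTiter-Fluor viability signal (fluorescence, 1 hr reagent incubation).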

A short description of assay [14]: Caspase-3/7 induction in CHO-K1 cells by small molecules, qHTS cell viability counter screen (AID 1346979). Further: nearly all actives have a fitted effect of over 35% in size. Further: potency means the concentration at half of the fitted maximal effect. The method in brief:
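CellTiter-Fluor viability check, qHTS format: wild-type CHO-K1, 16hr compound treatment, 1hr reagent incubation, fluorescence read.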

Assay [15] deals with Nuclear receptor subfamily 1 group I member 2 (Homo sapiens) (UniProt O75469). Description: Human pregnane X receptor (PXR) small molecule agonists, qHTS assay (AID 1346982). Further: nearly all actives have a fitted effect of over 35% in size. Further: potency means the concentration at half of the fitted maximal effect. The method in brief:
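Luminescence (ONE-Glo, 30 min RT) after 24 hr compound exposure of PXR-Luc HepG2 cells; cells rested 5 hr post-plating in 5% charcoal-stripped FBS medium.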

Assay [16] has as its target Cytochrome P450 2D6 (Homo sapiens) (UniProt P10635). Description: Cytochrome P450 Family 2 Subfamily D Member 6 (CYP2D6) small molecule antagonists: luciferase reporter qHTS assay (AID 1671196). Further: nearly all actives have a fitted effect of over 50% in size. Further: potency means the concentration at half of the fitted maximal effect. On activity change, negative = inhibition: series mostly up to about 120 µM. The method in brief:
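Inhibition of CYP2D6 was gauged by loss of luminescence, since light produced tracks the luciferin generated from a proluciferin substrate. A 10 min room-temperature preincubation preceded 1 h NADPH-supported turnover.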
Background: A reporter such as luciferase makes a cellular process visible.

Assay [17] deals with Progesterone receptor (Homo sapiens) (UniProt P06401). In words: qHTS assay to identify small molecule agonists of the progesterone receptor (PR) signaling pathway (AID 1346784; calls by dose curve; further: nearly all actives have a fitted effect of over 30% in size). The method in brief: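 Compounds were tested for PR agonism in HEK 293T cells bearing a beta-lactamase gene under UAS control. Treatment lasted 16 hr at 37C; signal came from fluorescence of a FRET substrate.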

Assay [18] addresses Nuclear receptor subfamily 1 group I member 2 (Rattus norvegicus) (UniProt Q9R1A7). Description: Rat pregnane X receptor (rPXR) activation by small molecules, qHTS assay (AID 1346983). Further: nearly all actives have a fitted effect of over 20% in size. To be noted: rPXR luciferase reporter cells, One-Glo luminescence, 24 h; max activation: hits give high values. The method in brief:
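Cell-based rPXR luciferase reporter assay, 2,000 cells per well, rested 5hr at 37 C before compound addition in DMSO, then 24 hr at 37 C. One-Glo reagent was added and luminescence read after 30 min at room temperature.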

In assay [19] the target is Nuclear receptor subfamily 1 group I member 2 (Homo sapiens) (UniProt O75469). In words: Human pregnane X receptor (PXR) activation by small molecules, qHTS assay (AID 1346985). Further: nearly all actives have a fitted effect of over 40% in size. The method in brief:
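DPX-2 cells (HepG2 co-transfected with a PXR response element and a CYP3A4-promoter luciferase construct) were seeded at 2,000 per well, rested 5 hr at 37C, then exposed to DMSO-dissolved compounds for 24 hr. Activation was read as luciferase luminescence.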
On the % scale 0 is the no-effect control and ±100 the full control effect.

Cytochrome P450 2D6 (Homo sapiens), sequence (P10635 whole entry, looked up): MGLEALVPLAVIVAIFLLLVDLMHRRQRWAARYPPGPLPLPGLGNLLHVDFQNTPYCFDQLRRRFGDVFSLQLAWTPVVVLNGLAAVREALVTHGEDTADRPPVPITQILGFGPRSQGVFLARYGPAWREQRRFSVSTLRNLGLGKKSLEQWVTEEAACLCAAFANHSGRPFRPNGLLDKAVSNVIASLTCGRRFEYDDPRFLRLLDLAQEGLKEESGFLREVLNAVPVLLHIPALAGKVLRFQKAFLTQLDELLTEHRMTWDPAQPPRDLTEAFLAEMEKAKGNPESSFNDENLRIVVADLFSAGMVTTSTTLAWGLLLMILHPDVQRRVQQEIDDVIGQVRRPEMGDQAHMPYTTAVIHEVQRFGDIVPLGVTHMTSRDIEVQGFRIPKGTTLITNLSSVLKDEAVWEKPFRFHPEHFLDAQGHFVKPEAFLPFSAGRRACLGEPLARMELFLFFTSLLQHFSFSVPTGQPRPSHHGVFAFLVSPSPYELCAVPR
Thyrotropin-releasing hormone receptor (Homo sapiens), sequence (P34981 whole entry, looked up): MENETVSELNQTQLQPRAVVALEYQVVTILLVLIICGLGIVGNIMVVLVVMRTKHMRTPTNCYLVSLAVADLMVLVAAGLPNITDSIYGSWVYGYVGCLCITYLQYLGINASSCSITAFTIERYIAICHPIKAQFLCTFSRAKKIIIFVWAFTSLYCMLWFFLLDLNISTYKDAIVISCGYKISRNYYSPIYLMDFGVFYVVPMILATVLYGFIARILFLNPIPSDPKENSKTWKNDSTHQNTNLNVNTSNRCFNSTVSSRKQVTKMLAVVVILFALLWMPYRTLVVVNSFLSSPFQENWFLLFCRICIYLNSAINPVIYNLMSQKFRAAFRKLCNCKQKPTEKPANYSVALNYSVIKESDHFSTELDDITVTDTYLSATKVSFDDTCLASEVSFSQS
Nuclear receptor subfamily 1 group I member 2 (Homo sapiens), sequence (O75469 whole entry, looked up): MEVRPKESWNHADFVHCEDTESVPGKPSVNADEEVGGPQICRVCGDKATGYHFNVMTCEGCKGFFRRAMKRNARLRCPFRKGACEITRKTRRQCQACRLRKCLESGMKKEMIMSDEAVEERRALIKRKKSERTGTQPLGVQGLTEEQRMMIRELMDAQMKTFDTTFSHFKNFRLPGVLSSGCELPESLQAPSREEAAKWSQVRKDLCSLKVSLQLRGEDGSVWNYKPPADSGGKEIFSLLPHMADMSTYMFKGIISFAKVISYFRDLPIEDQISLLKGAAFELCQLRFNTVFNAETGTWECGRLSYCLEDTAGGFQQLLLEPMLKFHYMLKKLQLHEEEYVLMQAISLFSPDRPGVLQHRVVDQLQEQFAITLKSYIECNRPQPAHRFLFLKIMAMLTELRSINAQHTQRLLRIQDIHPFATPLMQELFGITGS
Progesterone receptor (Homo sapiens), sequence (P06401 whole entry, looked up): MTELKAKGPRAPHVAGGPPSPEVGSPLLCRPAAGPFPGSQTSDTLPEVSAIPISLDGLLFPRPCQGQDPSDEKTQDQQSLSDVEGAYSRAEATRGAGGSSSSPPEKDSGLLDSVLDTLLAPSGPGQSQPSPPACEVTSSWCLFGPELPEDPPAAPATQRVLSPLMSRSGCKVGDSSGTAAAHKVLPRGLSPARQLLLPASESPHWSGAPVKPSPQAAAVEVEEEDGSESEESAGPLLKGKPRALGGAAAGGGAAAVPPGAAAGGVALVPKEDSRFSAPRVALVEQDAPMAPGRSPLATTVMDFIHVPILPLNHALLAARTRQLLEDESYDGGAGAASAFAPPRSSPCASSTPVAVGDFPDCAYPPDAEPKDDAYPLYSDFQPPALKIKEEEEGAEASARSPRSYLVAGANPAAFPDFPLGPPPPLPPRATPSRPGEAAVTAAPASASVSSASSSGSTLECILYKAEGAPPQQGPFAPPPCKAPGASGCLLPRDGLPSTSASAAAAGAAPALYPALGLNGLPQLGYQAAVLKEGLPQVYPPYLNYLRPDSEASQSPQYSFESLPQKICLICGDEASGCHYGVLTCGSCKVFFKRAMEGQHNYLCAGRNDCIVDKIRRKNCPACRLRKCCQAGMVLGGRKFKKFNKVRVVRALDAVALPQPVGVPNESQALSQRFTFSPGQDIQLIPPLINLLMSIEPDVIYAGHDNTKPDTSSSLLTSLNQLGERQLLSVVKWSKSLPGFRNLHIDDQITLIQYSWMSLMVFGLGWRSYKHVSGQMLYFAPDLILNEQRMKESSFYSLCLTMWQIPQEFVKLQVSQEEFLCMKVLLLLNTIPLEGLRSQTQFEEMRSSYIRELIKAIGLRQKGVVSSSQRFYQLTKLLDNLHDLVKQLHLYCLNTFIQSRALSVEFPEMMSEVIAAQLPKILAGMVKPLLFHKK
Nuclear receptor subfamily 1 group I member 2 (Rattus norvegicus), sequence (Q9R1A7 whole entry, looked up): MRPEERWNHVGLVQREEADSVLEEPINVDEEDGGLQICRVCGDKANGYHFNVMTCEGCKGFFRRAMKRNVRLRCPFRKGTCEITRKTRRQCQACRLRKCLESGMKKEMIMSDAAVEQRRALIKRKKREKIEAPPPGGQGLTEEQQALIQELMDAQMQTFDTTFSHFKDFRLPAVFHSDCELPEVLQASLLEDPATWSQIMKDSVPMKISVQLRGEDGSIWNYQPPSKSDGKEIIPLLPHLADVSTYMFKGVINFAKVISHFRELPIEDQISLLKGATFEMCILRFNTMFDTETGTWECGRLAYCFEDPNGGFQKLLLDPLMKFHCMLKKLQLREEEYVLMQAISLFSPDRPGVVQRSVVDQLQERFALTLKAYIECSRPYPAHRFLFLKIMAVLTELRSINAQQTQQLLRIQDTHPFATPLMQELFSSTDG

On to `C=CC(=O)OCCOc1ccccc1`, for which the Potency entry in [1], in assay [2], in [3], in assay [4], in [5] and in [7] was “inactive” each time. In addition, the Potency result in [9], in assay [10], in assay [11], in [12] and in assay [13] was “inactive” throughout. Moreover, the compound was classed as inactive in assay [6] and in [8].

Consider `Brc1c2ccccc2c(Br)c2ccccc12`, for which the activity change, negative = cytotoxicity in assay [1] was 2.81% [at 8.39 µM]; in assay [3], 3.37% [at 8.39 µM]; in [4] it was 18.6% [at 8.39 µM]; in assay [6], -9.36% [at 6.97 µM]; in [10], 4.3% [at 8.39 µM]; in [14], 14.3% [at 8.39 µM]. Moreover, the activity change, negative = cytotoxicity in assay [13] was 5.61% [at 8.39 µM]. Besides, the activity change, negative = inhibition was 3.87% [at 8.39 µM] in assay [2] and 0.168% [at 10.5 µM] in assay [16]. For the same compound, in assay [5], the viability change, negative = cytotoxic is 16.5% [at 6.97 µM]. Moreover, the Potency in assay [7] is 2.22 µM (active). Further, the activity, negative = inhibition in assay [8] was -1.3% [at 4.65 µM]. Also, the activation in assay [9] is 0.0356% [at 5.23 µM]; in assay [15] it was 1.22% [at 8.39 µM]. Besides, the caspase activation in assay [11] is 0.0205% [at 8.39 µM]. For the same compound, the caspase-3/7 activation in assay [12] was -0.773% [at 8.39 µM].

Take `CCCCCCCCCCCCCCOS(=O)(=O)O`: the Potency entry in assay [1], in assay [17], in [5], in assay [7], in [9] and in [10] was “inactive” throughout. The Potency entry in assay [12], in [13], in [15] and in assay [16] was “inactive” throughout. In [4], the Potency is 30.6 µM (active). The call in assay [6] and in [8] was inactive.

Take `C#CCN(C)CCCOc1ccc(Cl)cc1Cl`: the Potency entry in [1], in assay [17], in [3], in assay [4], in assay [5] and in [7] was “inactive” each time. In addition, the Potency result in assay [9], in assay [10], in [11], in assay [14], in [12] and in assay [13] was “inactive” throughout. Also, in assay [19], the Potency result was “inactive”. Further, the compound was classed as inactive in [8]. The max activation in [18] is -1.33%. Further, the Potency in assay [16] is 1.55 µM (active).

With `CN1CCC(N(Cc2cccs2)c2ccccc2)CC1`, the Potency result in assay [1], in assay [17], in assay [5], in assay [7], in [11] and in assay [12] was “inactive” in each case. Moreover, the Potency was 23.7 µM (active) in [3], 15 µM (active) in assay [4] and 0.436 µM (active) in [16].

In the case of `C=CC(=O)OCCOCCOCCOCCOC(=O)C=C`, the Potency in [1] is 54.8 µM (active) and 68 µM (active); in assay [10], 54 µM (active); in assay [11], 68 µM (active); in assay [14] it was 8.68 µM (active) and 13.6 µM (active); in [12], 9.74 µM (active) and 12.1 µM (active); in assay [13], 30.8 µM (active) and 27.1 µM (active). In addition, the Potency entry in [17], in assay [7], in assay [9], in assay [15] and in [16] was “inactive” in each case. The call in assay [6] and in assay [8] was inactive.

In the case of `O[C@@H](COc1cccc2ncccc12)CN1CCN(C2c3ccccc3[C@@H]3[C@H](c4ccccc42)C3(F)F)CC1` (some centres not stated), the Potency entry in [1], in [17], in [3], in assay [5], in assay [7] and in assay [9] was “inactive” each time. For the same compound, the Potency result in assay [11] and in assay [12] was “inactive” in each case. Besides, the compound was called inactive in assay [6] and in [8]. Further, the Potency in assay [10] was 23.7 µM (active); in assay [14], 16.8 µM (active); in assay [13], 21.1 µM (active); in [15], 1.19 µM (active); in [16], 11 µM (active).

On to `COC(=O)C1=C(C)NC(COC(N)=O)=C(C(=O)OC(C)C)C1c1cccc(Cl)c1Cl` (configuration not stated), for which the Potency result in assay [1], in [17], in assay [5], in assay [10] and in assay [12] was “inactive” throughout. Further, the result in assay [6] was inactive. Moreover, the Potency in assay [14] is 13.3 µM (active).
